OPRM1-OPRD1 inv = inverse agonists of MOR-DOR heterodimerization, primary screen, cell-based, luminescence | inhibition, % at 9.3 µM | 340,000 compounds, 0.21% hits | cell-based MOR-DOR heterodimer luminescence, inverse agonism; in the data active = inhibition above about 22%, passing the limit was not always enough;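 also: 0% = cells with DMSO and 100% = wells without cells with DMSO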
Target sequence (P35372 whole entry, looked up): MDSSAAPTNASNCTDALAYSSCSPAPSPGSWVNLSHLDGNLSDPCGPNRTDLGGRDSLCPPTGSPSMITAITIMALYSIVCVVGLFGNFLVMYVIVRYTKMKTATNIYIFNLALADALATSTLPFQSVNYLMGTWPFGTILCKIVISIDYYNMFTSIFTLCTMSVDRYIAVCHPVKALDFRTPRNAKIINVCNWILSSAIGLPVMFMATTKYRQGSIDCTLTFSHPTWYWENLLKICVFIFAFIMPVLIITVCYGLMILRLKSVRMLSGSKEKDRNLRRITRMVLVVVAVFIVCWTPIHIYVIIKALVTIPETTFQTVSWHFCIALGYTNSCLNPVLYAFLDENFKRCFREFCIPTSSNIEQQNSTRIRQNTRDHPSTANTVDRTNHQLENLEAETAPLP
Target sequence (P41143 whole entry, looked up): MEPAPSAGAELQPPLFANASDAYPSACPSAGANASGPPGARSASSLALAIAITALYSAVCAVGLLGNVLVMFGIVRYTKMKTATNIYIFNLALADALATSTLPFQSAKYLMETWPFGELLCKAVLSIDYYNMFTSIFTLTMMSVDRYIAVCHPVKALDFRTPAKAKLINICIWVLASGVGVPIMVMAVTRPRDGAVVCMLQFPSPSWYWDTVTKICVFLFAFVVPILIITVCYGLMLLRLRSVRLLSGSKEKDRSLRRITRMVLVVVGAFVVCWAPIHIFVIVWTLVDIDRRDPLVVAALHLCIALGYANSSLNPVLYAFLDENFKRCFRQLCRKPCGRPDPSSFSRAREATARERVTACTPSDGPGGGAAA
HTR5A ag ctr = HTR5A agonists in luminescence cell assay, primary screen, counter-screen for OPRM1-OPRD1 heterodimer agonist project, full-deck HTS; cell-based; activation, % at 9.3 µM; 5-hydroxytryptamine receptor 5A (Homo sapiens), P47898; 340,000 compounds, 0.61% hits; in the data active = activation mostly above about 9.5%, no sharp cut-off; inactive = mostly below about 7.6%;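 also: 0% = cells with vehicle only and 100% = reference agonist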
HTR5A inv ctr = HTR5A inverse agonists in luminescence cell assay, primary screen, counter-screen for OPRM1-OPRD1 heterodimer inverse agonist project, full-deck HTS. 5-hydroxytryptamine receptor 5A (Homo sapiens), P47898. HTR5A cell line, inverse agonism. inhibition, % at 9.3 µM. 340,000 compounds, 0.083% hits. AID 504634, 2011; in the data active = inhibition mostly above about 23%, no sharp cut-off; inactive = mostly below about 18%;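 also: 0% = cells with DMSO and 100% = no-cell wells with DMSO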
OPRM1-OPRD1 ag = agonists of OPRM1-OPRD1 heterodimerization, primary screen, cell-based, luminescence; cells; activation, % at 9.3 µM; 340,000 compounds, 0.3% hits; AID 504326, 2011;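 also: 0% = vehicle-treated cells and 100% = reference agonist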
MOR-DOR ag conf = agonists of MOR-DOR heterodimerization, confirmation, cell-based, luminescence. shares compounds with OPRM1-OPRD1 ag. cells, luminescence complementation. activation, % at 9.3 µM. 830 compounds, 45% hits. AID 504904, 2011;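 also: 0% = vehicle-treated cells and 100% = reference agonist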
HTR5A ag ctr2 = HTR5A agonists in cells, counter-screen for OPRM1-OPRD1 heterodimer agonist project, cell-based, luminescence. shares compounds with OPRM1-OPRD1 ag. HTR5A agonist counterscreen. activation, % at 9.3 µM. 830 compounds, 8% hits; in the data active = activation above about 17%;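 also: 0% = vehicle-treated cells and 100% = reference agonist response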
An asterisk follows results filed as active; i = inactive; / = not tested or not shown; + = active, no number. Hits are enriched below; roughly 1.1% of the tested compounds scored in any of these assays. Rule as the data show it, unless noted: active = activation above about 18%; inactive = the rest.

SMILES | OPRM1-OPRD1 inv | HTR5A ag ctr | HTR5A inv ctr | OPRM1-OPRD1 ag | MOR-DOR ag conf | HTR5A ag ctr2
O=C(NCc1ccco1)c1cc2sccc2n1Cc1ccccc1 | -18.8 | 4.0 | 34.2 | 3.5 | / | /
COc1ccc(/C=N/NC(=O)COc2ccc(Cl)cc2Cl)cc1Cn1nc(C)cc1C | -194.4 | 11.3 | 7.4 | 28.3* | 0.8 | 4.8
O=S(=O)(c1ccc2c(c1)C(=NO)c1cc(S(=O)(=O)N3CCCCC3)ccc1-2)N1CCCCC1 | -47.8 | -1.1 | -18.0 | 8.2 | / | /
Cc1cc(C)c(NC(=O)Cn2nnc(C(=O)NCc3cccs3)c2N)c(C)c1 | -122.6 | 0.3 | -41.5 | 22.2* | 0.0 | -3.8
Cc1nnc(N2CCOCC2)c2nn(-c3cccc(Cl)c3)c(C)c12 | 10.1 | 1.4 | 15.3 | -1.9 | / | /
CCOCCn1c(SCc2ccc(C)cc2)nc2c1c(=O)[nH]c(=O)n2C | 0.0 | 12.9* | -31.6 | 0.0 | / | /
CC(C)n1ncc2c(C(=O)Nc3cccc(C#N)c3)cc(C3CC3)nc21 | i | 13.9 | -38.5 | 184.3* | 215.9* | 5.2
Clc1ccccc1CN1CCc2sccc2C1 | -7.6 | -1.9 | -14.2 | 1.5 | / | /
CC(C)n1cnc2c(Nc3cccc(Cl)c3)nc(NCCCO)nc21 | 4.5 | -2.0 | 5.9 | -0.8 | / | /
COc1ccc(C(CNc2ncnc3sccc23)N(C)C)cc1OC (stereo not drawn) | -154.2 | -0.1 | 0.3 | 20.5* | 0.4 | 25.0*
O=C1CN(C(=O)COC(=O)CNC(=O)c2ccccc2)c2ccccc2N1 | 20.6 | -1.3 | -0.1 | -4.1 | / | /
Cc1ccc(S(=O)(=O)NC(=O)Nc2cccc([N+](=O)[O-])c2)cc1 | 13.4 | 8.7 | -24.8 | -2.1 | / | /
COc1cccc(C2c3[nH]c4ccccc4c3C[C@H]3C(=O)N(CCCOC(C)C)CC(=O)N23)c1 (stereo partly drawn) | -87.1 | 5.3 | -19.9 | 18.2* | 17.1 | 5.8
O=C(c1sc2ccccc2c1Cl)N(Cc1ccccc1Cl)C1CCS(=O)(=O)C1 (stereo not drawn) | -274.6 | 4.0 | -11.8 | 51.6* | 18.1* | 4.0
O=C(COC(=O)/C=C/c1ccc(S(=O)(=O)N2CCOCC2)cc1)NCc1ccc(F)cc1 | 8.8 | -0.7 | 1.9 | -1.6 | / | /
COc1ccccc1CN1CCN(C(CC(C)C)c2nnnn2Cc2cccs2)CC1 (stereo not drawn) | -267.7 | 8.0 | -37.9 | 45.6* | 62.9* | 2.1
COc1cc(OC)cc(-c2c(-c3cccs3)c3cc(-c4ccn[nH]4)ccc3n2C)c1 | -51.9 | 13.8 | -37.2 | 8.9 | / | /
CN(C)C(CNC(C(=O)Nc1ccc([N+](=O)[O-])cc1Br)c1ccccc1)c1ccccc1 (stereo not drawn) | -317.6 | 9.6 | 35.4 | 65.9* | 79.0* | 4.1
O=C(Cn1ncc2c([nH]c3ccccc32)c1=O)N1CCc2ccccc2C1 | -175.8 | -2.6 | -19.2 | 32.4* | 25.7* | 0.8
COc1cc(C(=O)N(CCc2ccccc2)C2=CC3CCC(C2)N3C)cc(OC)c1OC (stereo not drawn) | -75.3 | -4.6 | 11.0 | 18.1* | 0.2 | -0.3
COc1ccc(S(=O)(=O)N/N=C\c2ccc3c(c2)OCO3)cc1 | 1.0 | 7.4 | -35.8 | -0.2 | / | /
CC[C@@H](C)[C@@H]1CN([C@@H](CN2CCC[C@H]2CN2C(N)=NC[C@H]2C(C)C)C(C)C)C(=N)N1CCc1ccc(Cl)c(Cl)c1 | i | -1.2 | 4.0 | 205.1* | 72.2* | 0.1
CCCn1nnnc1NCc1cccc(OC)c1OC | 0.3 | -1.9 | 7.0 | -0.1 | / | /
O=C(CN(C1CCCCC1)S(=O)(=O)c1ccccc1)NCC1CCCO1 (stereo not drawn) | 4.3 | 7.3 | -20.8 | -0.7 | / | /
O=C(CSc1nc2ccc(S(=O)(=O)N3CCOCC3)cc2[nH]1)N1CCOCC1 | 7.0 | 1.0 | 10.8 | -1.2 | / | /
SMILES | OPRM1-OPRD1 inv | HTR5A ag ctr | HTR5A inv ctr | OPRM1-OPRD1 ag | MOR-DOR ag conf | HTR5A ag ctr2
Cc1ccc(S(=O)(=O)N/N=C\c2ccc3c(c2)OCO3)c(C)c1 | -13.1 | 10.8* | -10.5 | 2.5 | / | /
CN(C)NC1CC(=O)N(c2ccccc2)C1=O (stereo not drawn) | 5.7 | -11.7 | -7.1 | -1.2 | / | /
COc1ccc(C2NCCc3c2[nH]c2ccccc32)cc1COc1ccc(F)cc1 (stereo not drawn) | -101.0 | 11.6 | -7.2 | 20.2* | 24.3* | 13.2
Cc1ccc(CNC(=O)/C=C/c2c(Cl)cccc2Cl)cc1 | -1.8 | 1.5 | -5.2 | 0.3 | / | /
Cc1cc(C(=O)CCl)c(C)n1CCc1ccc(F)cc1 | -16.4 | 7.1 | 3.0 | 3.3 | / | /
COc1ccc(NS(=O)(=O)c2ccc(F)c(Cl)c2)cn1 | -3.8 | -2.8 | -4.5 | 0.6 | / | /
COc1ccc(CN2CCc3c([nH]c4ccccc34)C2)c(OC)c1C | -343.7 | -3.3 | 12.2 | 69.5* | 38.2* | 0.8
CC[n+]1c(/C=C/N(C)c2ccccc2)n(-c2ccccc2)c2ccc(-c3nc4ccccc4s3)cc21 | -104.0 | 9.9* | -36.8 | 21.7* | -2.4 | -4.8
CC(=O)c1ccc(S(=O)(=O)NCc2ccc(C(=O)NCC(c3ccccc3)N(C)C)cc2)cc1 (stereo not drawn) | -291.7 | 3.8 | -10.8 | 54.6* | 48.7* | -3.9
Cc1sc(NC(=O)CSc2nnc3scc(-c4ccccc4)n23)c(C#N)c1C | -105.4 | 2.7 | -26.9 | 19.5* | 0.3 | 2.8
O=C(NCCc1cccs1)C1CC(c2ccccc2[N+](=O)[O-])=NO1 (stereo not drawn) | 4.9 | 2.5 | -4.6 | -0.9 | / | /
CN(C)S(=O)(=O)c1ccc2c(c1)nc(CCC(=O)O)n2C | 6.4 | 4.7 | -9.8 | -1.4 | / | /
Cc1ccc(-c2nnc(-c3ccccc3Br)o2)cc1 | -19.3 | -0.5 | 1.8 | 4.0 | / | /
COc1ccc(OC)c(NC(=O)c2cc(-c3cc(Cl)ccc3O)n[nH]2)c1 | -111.7 | 9.3 | -47.2 | 19.2* | 0.4 | 12.4
Cc1ccc(-c2nnc(SCC(=O)N/N=C/c3ccc(C)s3)n2-c2ccc(C)cc2)cc1 | -87.0 | 1.1 | -16.2 | 18.0* | 9.9 | 1.5
CN(C)C(CNC(=O)c1ccc(Cl)c(S(=O)(=O)N2CCCCCC2)c1)c1ccccc1 (stereo not drawn) | -186.8 | 3.7 | -13.4 | 35.6* | 0.6 | -3.2
CC(CCc1ccccc1)NC(=O)C(=O)c1c[nH]c2ccccc12 (stereo not drawn) | -24.1 | 0.8 | -2.9 | 4.8 | / | /
COc1ccc(NC(=O)CSc2n[nH]c(-c3ccccn3)n2)cc1 | 15.5 | 0.7 | -2.0 | -2.9 | / | /
CCOC(=O)c1cc(NC(=O)Cc2ccc(S(=O)(=O)N3CCOCC3)s2)cc(C(=O)OCC)c1 | -1.8 | 4.7 | 1.8 | 0.3 | / | /

From PubChem
